# Marburg entry inh: inhibitors of Marburg virus binding or cell entry. AID 540276. Marburg virus pseudotyped entry inhibition, cell reporter. 1.8% of 300,000 active. Potency, µM (doses to about 37.8 µM), for inactives: at the highest dose activity change, negative = inhibition, most hits filed as inhibitors; calls by dose curve; tested in HEK293 cells; note: potency is the fitted concentration of half-maximal effect
# HCMV antiviral: human cytomegalovirus inhibition | AID 1259415 | HFF cells, HCMV-luciferase reporter, 72 h; stronger effect = lower value | 4.5% of 410,000 active | activity change, negative = inhibition, % at 57.5 µM; in the data active = activity change below about -60%; inconclusive = no clear call, values can overlap the other calls; inactive = above about -39%
#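 Two compound doses tested in HFFs infected with HCMV-luciferase, MOI 1 PFU/cell, 72 h at 37C. Lysate luminescence read with OneGlo; data normalized against buffer-only and 10uM Salinomycin inhibitor controls.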
# Lassa entry inh: blocks Lassa virus binding to or entry into cells; Lassa virus pseudotype entry inhibition, cell reporter; Potency, µM (top dose mostly 37.9 µM), for inactives: top-dose activity change, negative = inhibition, hits mostly inhibitors; 1.2% of 300,000 active; AID 540256; calls by dose curve; tested in HEK293 cells; note: potency is the fitted concentration of half-maximal effect; nearly all actives have a fitted effect of over 50% in size
# Pf growth 48h: P. falciparum growth inhibition at 48 hours (one generation). P. falciparum luciferase growth in erythrocytes, 48 h. Potency, µM (titrated, usually from 28.7 µM), inactives show top-dose activity change, negative = inhibition, hits mostly inhibitors. 5.9% of 310,000 active; note: potency is the fitted concentration of half-maximal effect
#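 Compounds are pin-transferred into medium, infected erythrocytes (2% hematocrit, 0.1% parasitemia final) are added, and plates sit one parasite generation at 37 C in 5% CO2. Detection reagent is then added and luminescence measured.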
# Pf growth 96h: P. falciparum growth inhibition at 96 hour, primary screen for plastid delayed-death inhibitors. P. falciparum luciferase reporter growth, 96 h. Potency, µM (highest dose often 28.7 µM), for the others: at the highest dose activity change, negative = inhibition, usual class: inhibitors. 6.9% of 320,000 active. AID 504834; note: potency is the fitted concentration of half-maximal effect
#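 P. falciparum expressing integrated firefly luciferase, in erythrocytes at 2% hematocrit, 0.05% parasitemia, incubated with compounds 96 h at 37 C, 5% CO2. Growth inhibition read as loss of luminescence; two-generation exposure targets delayed-death apicoplast inhibitors.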
# HCV inhibitor: HCV inhibition | Huh7.5.1 HCVcc-Cre infection, luciferase reporter, 44 h | Potency, µM (doses to about 41.8 µM), for the others: top-dose activity change, negative = inhibition, most hits filed as inhibitors | 3.4% of 340,000 active; note: potency is the fitted concentration of half-maximal effect
#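 Luciferase read-out (15 sec integration) after a 15 min room-temperature substrate step quantifies HCVcc-Cre infection. Cells, 1,000 per well, had compound added 4 h post-plating, then virus at ~0.5 moi, and were cultured 44 h.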
# * = called active by the depositor; i = inactive; ? = inconclusive; . = not tested or not shown; ! = not active in a repeat; [ ] = remark or other dose. The list is not random: actives were taken first. Their share in the collection is about 14%. Unless noted, calls come from the whole dose curve; as a rule, active = well fitted inhibition curve with a large enough effect; inconclusive = small, poorly fitted or top-dose-only effect, or another doubt; inactive = no such curve, though single readings can be large or run the other way. % is set by controls: 0 for no effect and ±100 for the full control effect.
SMILES,Marburg entry inh,HCMV antiviral,Lassa entry inh,Pf growth 48h,Pf growth 96h,HCV inhibitor
CCOC(=O)C1CCCN(C(=O)c2sc3nc(-c4ccc(OC)cc4)cn3c2C)C1 (stereo not drawn),-2%,17,3%,13µM*,-16%,-27%
Cn1c(N2C(=O)CC(Cc3ccccc3)C2=O)nc2ccccc21 (stereo not drawn),15%,-5,12%,11%,1.7µM*,-23%
CCOc1ccc(C(=O)c2cn(CC(=O)Nc3ccc(C)c(Cl)c3)c3ccc(OCC)cc3c2=O)cc1,9%[46.1 µM],12,-5%[46.1 µM],.,.,.
CCOC(=O)N1C(=O)C[C@](Sc2ccc(OC)cc2)(c2nc(C)no2)[C@H]1c1ccc(OC)cc1,.,-22,.,.,.,.
COc1ccc(NC(=S)NC(NC(=O)/C=C/c2ccccc2)C(Cl)(Cl)Cl)cc1 (stereo not drawn),-15%,46,-26%,?,2.3µM*,-17%
CCO/C(C)=N/n1c2nc3ccccc3nc2c2c(=O)n(Cc3ccccc3Cl)c(C)nc21,-5%,?,-7%,0.74µM*,?,-15%
CC(C)NC(=O)Cn1nc(N2CCN(c3ccccc3)CC2)ccc1=O,.,-1,-1%[46.1 µM],.,.,.
CNC(=O)CCc1[nH]c2ccccc2c1Sc1ccccc1,?,19,?,?,5.2µM*,17%
O=C1Nc2ccc(Br)cc2/C1=C/c1ccc(C(=O)O)cc1,.,.,.,7%,-4%,.
Nc1ncnc2c1nc(Br)n2C1O[C@H]2COP(=O)(O)O[C@@H]2C1O (stereo partly drawn),3.2µM*,.,.,.,.,.
Cc1ccc(NC(=O)COc2ccccc2C(=O)Nc2ccccc2)cc1Cl,-1%,19,14%,?,-95%,-9%
O=C(C#Cc1ccccc1)c1ccccc1,.,-84*,.,.,.,.
O=S(=O)(c1ccccc1)N1CCC(O)(CSc2ccc(Cl)cc2)CC1,?,-35,?,7%,-2%,3.5µM*
CC(=O)N1CCCc2cc(S(=O)(=O)N3CCCC(C(=O)NCc4ccc(C)cc4)C3)ccc21 (stereo not drawn),.,-72*!,?,-7%,7%,?
CS(=O)(=O)N(Cc1ccccc1)c1ccc(C(=O)N2CCN(c3cccc(Cl)c3)CC2)cc1,13µM*,-29,?,?,.,8.9µM*
Cc1ncc(CO)c(/C=N/NC(=S)Nc2ccc(C(C)C)cc2)c1O,.,5,.,?,12µM*,11µM*
Cc1ccc(-c2noc(CSc3nnc(Cc4cccs4)n3-c3ccccc3)n2)cc1,1%,-18,.,-11%,4.7µM*,?
Nc1nccc(N2CCCCC2)n1,.,-1,.,.,.,.
CC1=Nc2ccccc2N=C(NC(=O)CSC(=S)N2CCCCC2)C1c1ccccc1 (stereo not drawn),10µM*,10,-5%[46.1 µM],13µM*,?,?
COc1cccc(CNC(=O)C2CCCN(S(=O)(=O)c3ccc4c(c3)C(C)(C)C(=O)N4C)C2)c1 (stereo not drawn),.,-9,.,?,7%,-30%
COc1ccc(C(=O)N2CCN(c3ccc(NC(=O)c4cccs4)cc3)CC2)cc1,-24%,-68*,1%,?,?,?
Cc1ccc(CCNC(=O)C2CCCN(S(=O)(=O)c3ccc4c(c3)oc(=O)n4C)C2)cc1 (stereo not drawn),3%[46.1 µM],-4,-14%[46.1 µM],.,.,.
COc1cccc(N2CCN(C(=O)c3cc4c(s3)-c3c(C)cccc3OC4)CC2)c1,1%[46.1 µM],-16,.,.,.,.
CCCOc1ccc2nc(C)c(CCC)c(SC(=N)N)c2c1,.,26,.,1.2µM*,6.6µM*,12%
COc1ccc(NC2c3ccccc3C(=O)N2c2ccccn2)cc1Cl (stereo not drawn),.,6,.,.,8.3µM*,-8%
SMILES,Marburg entry inh,HCMV antiviral,Lassa entry inh,Pf growth 48h,Pf growth 96h,HCV inhibitor
COc1ccc(C(CNC(=O)c2ccc(C)cc2)N2CCOCC2)cc1 (stereo not drawn),6%[46.1 µM],38,-4%[46.1 µM],.,.,.
COc1ccccc1CCNC(=O)c1cc(C2CC2)nc2c1cnn2C(C)C,?,-31,?,?,10µM*,8.9µM*
Cc1nn2c(C)c(C(=O)N3CCN(c4ccc(Cl)cc4)CC3)cnc2c1-c1ccc(F)cc1,.,-7,11%[46.1 µM],.,.,.
COc1ccc(NC(=O)C(c2ccc(OC)cc2)N(Cc2ccco2)C(=O)CC2NC(=O)NC2=O)cc1 (stereo not drawn),3%[46.1 µM],-11,3%,?,?,-9%
CC1CCCC(=NNc2ccc3ccccc3n2)C1 (stereo not drawn),?,-12,?,.,.,-1%
COc1ccc(-c2cc(C#N)nc(Oc3ccc(Cl)cc3)n2)cc1,?,-33,?,5%,?,3%
CCOc1ccccc1NC(=O)C1CCN(S(=O)(=O)c2c(C)noc2/C=C/c2ccco2)CC1,3%[46.1 µM],-38,?,.,.,.
O=C(NCc1ccccc1Cl)C1CCCN(c2ncnc3onc(-c4ccc(F)cc4)c23)C1 (stereo not drawn),.,14,11%[46.1 µM],.,.,.
Cc1cccc(CNC(=O)CCn2c(=O)c3cccn3c3ccc(F)cc32)c1,.,-85*,5%[46.1 µM],.,.,.
COc1cccc(CC2(CO)CCN(Cc3cccn3-c3cccnc3)CC2)c1,?,5,1%,-10%,?,-1%
COc1ccc(C2CC(c3ccccc3)Nc3nc(NC(=O)c4ccco4)nn32)cc1 (stereo not drawn),5%,-10,8%,.,?,-5%
COc1ccc(NC(=O)CC(C)n2nc(C)cc2C)cc1Cl (stereo not drawn),.,6,0%[46.1 µM],.,.,.
COc1ccc2nc3sc(C(=O)Nc4ccccc4F)cc3cc2c1,-2%[46.1 µM],6,20%[46.1 µM],.,.,.
Cc1cccc(CN2C(=O)N(c3ccc(C(C)C)cc3)S(=O)(=O)c3ccccc32)c1,.,-69*,?,.,.,.
FC(F)(F)c1ccccc1NC(=S)N1CCc2ccccc2C1,?,-27,?,-4%,i,-28%
O=C(CSc1nc2ccccc2o1)Nc1cc(C(F)(F)F)ccc1N1CCOCC1,?,-12,?,12µM*,.,?
COc1ccc(NC(=O)CC2C(=O)N(c3ccc(OC)cc3)C(=O)N2CCc2cccs2)cc1 (stereo not drawn),-19%,-34,9.2µM*,-12%,134%,-7%
Cc1ccc(CC(=O)N/N=C/c2ccc(OC(=O)c3ccc([N+](=O)[O-])cc3)cc2)cc1,5%,-29,-2%,-4%,?,-17%
O=C(O)c1ccc(S(=O)(=O)N(Cc2ccc(F)cc2)C2CCCCC2)cc1,.,-12,.,-12%,12µM*,6%
COc1ccc(C)cc1NS(=O)(=O)c1ccc2oc(=O)c3ncn(C)c3c2c1,.,3,-9%[46.1 µM],.,.,.
Cc1ccc(CC(=O)N2CCN(c3cccc(C(F)(F)F)c3)CC2)cc1,-13%,-18,?,38%,18%,10%

# Screens: PubChem BioAssay, National Center for Advancing Translational Sciences (NCATS)
